Experiment [1] is described as follows: resazurin metabolic signal in HepG2 cells – cell-based, resazurin fluorescence, 24 h, PK04 Diversity Set, profiling panel (AID 1172). Further: test concentration not given here. To be noted: HepG2 viability, higher = more signal. On the technique in general: Alamar Blue is a resazurin reagent that responds to reducing activity.
Experiment [2] is described as follows: budding yeast growth changes without added modifier – OD600, strain BY4716, 24 h, basal condition, primary screen (AID 1173). To be noted: S. cerevisiae BY4716 growth, OD600, 24 h; higher = more signal, called active from +8 up or from −8 down.
Experiment [3] is described as follows: viability profiling in MM1S myeloma cells – cell-based, resazurin fluorescence, basal, 24 h, PK04 Diversity Set, profiling panel (AID 1174).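 Further: MM1S multiple myeloma cell line; test concentration not given here.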 To be noted: higher = more signal, called active from +8 up or from −8 down.
For experiment [4], the target named is Dihydroorotate dehydrogenase (quinone), mitochondrial (Plasmodium falciparum (isolate 3D7)) (UniProt Q08210). Nature of the experiment: inhibition of P. falciparum DHODH – biochemical, C-terminal His tag, absorbance 600 nm, primary screen (AID 1175).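 Further: recombinant parasite enzyme with a five histidine tag at its C terminus; test concentration not given here.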 To be noted: PfDHODH enzyme, DCIP absorbance 600 nm; higher = more signal, called active from +8 up or from −8 down.
Dihydroorotate dehydrogenase (quinone), mitochondrial (Plasmodium falciparum (isolate 3D7)), sequence (Q08210 whole entry, looked up): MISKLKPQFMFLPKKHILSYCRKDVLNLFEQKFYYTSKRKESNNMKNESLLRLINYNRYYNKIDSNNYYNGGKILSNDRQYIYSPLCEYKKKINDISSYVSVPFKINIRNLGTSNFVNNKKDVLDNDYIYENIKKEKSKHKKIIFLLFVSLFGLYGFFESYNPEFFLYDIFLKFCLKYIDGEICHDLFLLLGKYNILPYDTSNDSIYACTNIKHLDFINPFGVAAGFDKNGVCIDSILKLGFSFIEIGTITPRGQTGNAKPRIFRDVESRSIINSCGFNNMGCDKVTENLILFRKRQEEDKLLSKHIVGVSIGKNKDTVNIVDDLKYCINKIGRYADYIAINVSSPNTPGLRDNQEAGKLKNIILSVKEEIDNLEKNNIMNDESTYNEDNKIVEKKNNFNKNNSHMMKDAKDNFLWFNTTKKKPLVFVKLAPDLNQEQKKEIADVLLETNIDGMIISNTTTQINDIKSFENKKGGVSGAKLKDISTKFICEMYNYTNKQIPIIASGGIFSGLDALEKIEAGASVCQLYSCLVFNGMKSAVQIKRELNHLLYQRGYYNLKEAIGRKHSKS

Experiment [5] in a line: inhibition of PAO1 biofilm formation – strain PAO1, LB-PBS medium, absorbance 600 nm, primary screen (AID 1176). Further: test concentration not given here. To be noted: P. aeruginosa PAO1 growth/biofilm, A600, 12 h; higher = more signal.
Experiment [6] is described as follows: growth modulation of vineyard yeast isolate – strain RM11-1a, OD600, basal, 24 h, primary screen (AID 1177).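 Further: cultures grown under basal conditions with no added stressor; test concentration not given here.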 To be noted: S. cerevisiae RM11-1a growth, OD600, 24 h; higher = more signal, called active from +8 up or from −8 down.
Experiment [7] in a line: growth of efflux-deficient E. coli DRC39 – strain DRC39, OD650, 24 h, E. coli filamentation inducers, primary screen (AID 1178).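 Further: growth measured as culture turbidity by optical density at 650 nm; test concentration not given here.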 To be noted: E. coli DRC39 acrAB, higher = more signal, called active from +8 up or from −8 down.
Experiment [8] is described as follows: growth of efflux-deficient E. coli DRC39 – strain DRC39, OD650, 48 h, E. coli filamentation inducers, primary screen (AID 1179).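 Further: screen aims at cell division blockers that make cells filament.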 To be noted: E. coli DRC39 delta-acrAB growth, higher = more signal, called active from +8 up or from −8 down.
Experiment [9] is described as follows: viability profiling in RPMI8226 myeloma cells – cell-based, resazurin fluorescence, basal, 24 h, PK04 Diversity Set, profiling panel (AID 1180).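 Further: RPMI8826 multiple myeloma cell line at 5000 cells per well; test concentration not given here.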 To be noted: higher = more signal.
Experiment [10] concerns the target E3 ubiquitin-protein ligase XIAP (Homo sapiens) (UniProt P98170). Nature of the experiment: small molecules binding XIAP protein – biophysical, small-molecule microarray, fluorescence 635 nm, primary screen (AID 1181).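 Further: score merges 667 nm emission and signal to noise over triplicate slides.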 To be noted: higher = more signal.

SMILES strings stand for the structures. The source made the active and inactive calls. Unless noted, how the calls were made is not given here.

E3 ubiquitin-protein ligase XIAP (Homo sapiens), sequence (P98170 whole entry, looked up): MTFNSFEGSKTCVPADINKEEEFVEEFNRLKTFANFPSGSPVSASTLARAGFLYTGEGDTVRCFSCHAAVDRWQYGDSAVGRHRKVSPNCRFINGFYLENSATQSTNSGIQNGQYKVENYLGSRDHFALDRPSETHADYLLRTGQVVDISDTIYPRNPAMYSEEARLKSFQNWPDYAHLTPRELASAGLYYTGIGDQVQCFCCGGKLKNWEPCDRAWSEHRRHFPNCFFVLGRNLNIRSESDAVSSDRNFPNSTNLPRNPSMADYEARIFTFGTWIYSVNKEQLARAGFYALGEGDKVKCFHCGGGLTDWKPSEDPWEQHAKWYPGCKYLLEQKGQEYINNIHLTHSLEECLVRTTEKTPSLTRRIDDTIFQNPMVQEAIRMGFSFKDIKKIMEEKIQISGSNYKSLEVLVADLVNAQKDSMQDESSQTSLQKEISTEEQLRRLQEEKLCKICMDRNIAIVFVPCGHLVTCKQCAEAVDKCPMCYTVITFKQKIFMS

On to `CCCC=C(CCC)[C@@H](NS(=O)(=O)c1ccc(-c2ccccc2)cc1)c1ccc(C(=O)OC)cc1`, for which the z-score in experiment [1] is 0.0252; in [2], 1.72 (inactive); in experiment [3], 0.303 (inactive); in [5] it was 2.67 (inactive); in [6], 0.239 (inactive); in experiment [7] it was -0.811 (inactive). Also, the z-score in [8] was -0.299 (inactive); in [9], 0.305. In addition, the figures for the composite z-score in experiment [4] and in [10] were -4.09 (inactive) and -0.0948, respectively.

In the case of `CCOC(=O)C1=C[C@@H](c2ccccc2)N(S(=O)(=O)c2ccc(C)cc2)[C@H]1c1ccc(F)cc1`, the z-score in experiment [1] was -0.296; in experiment [2], 1.87 (inactive); in [3], -0.648 (inactive); in experiment [5], 0.216 (inactive); in experiment [6], 2.33 (inactive); in experiment [7], -0.213 (inactive). Further, the z-score in experiment [8] was -0.283 (inactive); in [9], -2.21. The composite z-score in [4] is -0.102 (inactive); in experiment [10], 0.155.

Consider `C=C(CCCC)C(=O)CC[C@@H](OC(C)=O)c1ccccc1OCCO`, for which the z-score was -0.0263 in [1]; -12.5 (active) in [2]; 0.304 (inactive) in [3]; 0.0022 (inactive) in [5]; 2.05 (inactive) in experiment [6]; 0.662 (inactive) in experiment [7]. Moreover, the values for the z-score in experiment [8] and in experiment [9] were 0.378 (inactive) and -0.277, respectively. Also, the composite z-score in [4] is -2.71 (inactive); in experiment [10] it was -0.193.

Take `CC1=C([C@H](O)CCc2ccccc2)[C@H](CO)[C@@H]2C(=O)N(Cc3ccccc3)C(=O)[C@@H]2C1`: the z-score in experiment [1] is 0.325; in experiment [2], -3.02 (inactive); in experiment [3], 0.169 (inactive); in [5], 0.0694 (inactive); in experiment [6], 0.0743 (inactive); in experiment [7], 1.6 (inactive). Further, the z-score in experiment [8] is 0.204 (inactive); in experiment [9] it was 0.308. In addition, the composite z-score was -1.68 (inactive) in experiment [4] and 0.201 in experiment [10].

`COC(=O)[C@@]1(Cc2ccc(OC)cc2)[C@H]2c3cc(C(=O)N(C)C)n(CCc4ccc(OC)c(Br)c4)c3C[C@H]2CN1C(=O)c1ccccc1`: the z-score in [1] was -0.575; in experiment [2], 1.36 (inactive); in [3], -2.09 (inactive); in [5], 1.22 (inactive); in experiment [6] it was 0.961 (inactive); in experiment [7], -0.307 (inactive). Besides, the z-score in experiment [8] is -0.025 (inactive); in experiment [9] it was -3.63. Also, the composite z-score in experiment [4] is 0.125 (inactive); in experiment [10], -0.0848.

As to `O=C1O[C@H](c2ccccc2)[C@H](c2ccccc2)N2[C@H]1[C@@H](C(=O)NC[C@H](O)c1ccccc1)[C@]1(C(=O)Nc3ccc(C#CC4(O)CCCCCC4)cc31)[C@H]2c1ccc(OCCO)cc1`, the z-score in experiment [1] was -0.148; in experiment [2], 0.359 (inactive); in experiment [3], -0.15 (inactive); in [5], 1.9 (inactive); in experiment [6], 1.68 (inactive); in experiment [7] it was 1.66 (inactive). Besides, the z-score in experiment [8] is 0.855 (inactive); in [9] it was 0.931. The composite z-score in experiment [4] was -1.82 (inactive); in experiment [10], -0.168.

With `CN1C(=O)C2C=CC(C(O)c3ccc(N(C)C)cc3)N(Nc3ccc([N+](=O)[O-])cc3[N+](=O)[O-])C2C1=O` (stereo not given), the z-score is 0.183 in experiment [1]; 0.111 (inactive) in experiment [2]; -0.355 (inactive) in [3]; 0.558 (inactive) in experiment [5]; -0.29 (inactive) in [6]; -0.243 (inactive) in experiment [7]. Besides, the z-score was -0.411 (inactive) in [8] and 0.236 in experiment [9]. Moreover, the composite z-score in experiment [4] was -0.548 (inactive); in experiment [10], -0.0023.

Take `Cc1ccc(S(=O)(=O)N2[C@@H](c3ccccc3)C(C(=O)O)=CC[C@H]2c2ccccc2)cc1`: the z-score in [1] was -1.18; in [2], 0.131 (inactive); in [3], -2.14 (inactive); in [5] it was -0.0727 (inactive); in [6], 0.256 (inactive); in experiment [7], -0.992 (inactive). Moreover, the z-score in [8] was -1.25 (inactive); in experiment [9] it was -1.8. The composite z-score was 1.03 (inactive) in experiment [4] and 0.261 in experiment [10].

Turning to `O=C(NCC(F)(F)F)[C@@H]1c2ccccc2C(=O)N(Cc2ccccc2Cl)[C@H]1c1ccc(CO)cc1`, the z-score in [1] was 0.519; in [2], -0.331 (inactive); in [3], 0.403 (inactive); in experiment [5], 0.277 (inactive); in [6] it was -0.562 (inactive); in experiment [7] it was 0.113 (inactive). For the same compound, the z-score in [8] is 0.183 (inactive); in experiment [9], 0.641. In addition, the composite z-score was -0.731 (inactive) in [4] and 0.282 in [10].

Values taken from PubChem BioAssay.
